Screening results: PubChem BioAssay, several laboratories
The list is not random: actives were taken first. Their share in the collection is about 4.3%.
esBAF inh – Bmi1 luciferase reporter increase in mESCs, primary screen, esBAF inhibitor project, mouse ES cells, Bmi1 luciferase knock-in, single point; 24 h; 100% = twice the neutral-well signal; reporter increase, % at 12.5 µM; actives 2% (n = 350,000); in the data active = activation above about 40%; inconclusive = no clear call, values can overlap the other calls;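 note: 0% = median of the plate's neutral control wells and 100% = double that signal; a rise in the Bmi1 reporter signal indicates esBAF inhibition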
HSF1 inhib – HSF1 inhibitors in luciferase reporter cells, primary screen, cell-based, NIH3T3, luminescence. AID 2098, 2009. activity change, negative = inhibition, % at 7.5 µM (by protocol). NIH3T3-HGL HSE-luciferase, MG132-induced, luminescence 8 h; hits give low values. actives 0.77% (n = 300,000);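 active = more than half of replicate wells show activity change below -50%, luminescence cut by over half; inconclusive = some wells, but at most half, below -50%; inactive = no replicate well below -50%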;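 note: luciferase reports HSF-1 transcriptional activity via heat shock element; 0% = median of DMSO wells and -100% = zero luminescence signal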
SMARCA2 act – SMARCA2 (BRM) function activators, primary screen, cell-based, luminescence, high throughput. MG213 cells, MMTV-luciferase reporter, dexamethasone, overnight. AID 652017, 2013. activation, % at 9.1 µM. actives 1% (n = 370,000); in the data active = activation above about 7.8%;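 note: 0% = vehicle wells and 100% = reference activator wells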
HSF1 activator – HSF-1 activators, primary screen, NIH3T3-HGL cells, MG132 stress, luminescence, single point; actives 1.7% (n = 300,000); NIH3T3-HGL HSF-1 luciferase reporter, 8 h; 100% = twice DMSO control signal; AID 504408, 2011; activation, % at 9 µM;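 active = mean replicate activation of at least 50% with a set share of replicates each reaching 50%; inconclusive = only one of those two conditions met; inactive = mean below 50% and too few replicates reaching it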;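 note: 0% = median of the neutral control wells and 100% = twice that signal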
MITF act – activators of MITF-driven TRPM1 promoter reporter, primary screen, cell-based, SK-MEL-5, luciferase, single point; AID 588334, 2011; actives 0.75% (n = 300,000); SK-MEL-5 TRPM1-promoter luciferase, 24 h; % of positive control, neutral wells = 0; activation, % at 12.5 µM;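 active = mean activation of at least 80% with every replicate also reaching 80%; inconclusive = mean reaches 80% but some replicate falls short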;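 note: 0% = neutral control wells and 100% = parthenolide positive control wells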
Wnt bcat act – Wnt/beta-catenin pathway activators, primary screen, cell-based, plate reader, single point; AID 743398, 2014; Wnt/beta-catenin reporter cell assay, activator; activation, % at 9.35 µM; actives 1.2% (n = 300,000); in the data active = activation above about 30%, passing the limit was not always enough; inconclusive = no clear call, values can overlap the other calls;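 note: 0% = neutral control wells and 100% = positive control wells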
SMARCA2 act conf – SMARCA2 (BRM) function activators, confirmation, cell-based, luminescence, triplicate; activation, % at 9.1 µM; shares compounds with SMARCA2 act; actives 30% (n = 3,500); MG213 cells, MMTV-luciferase with dexamethasone, overnight; MG213 cells expressing E1A, Rb sequestered; DMSO wells 0%, reference activator 100%;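 active = activation above its plate's cutoff, the mean activation of tested wells plus 3 SD, cut at about 7.9% in these data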
GAL4-VP16 Luc – GAL4-VP16 luciferase reporter activation, counter-screen for SMARCA2 (BRM) activator project, cell-based, pG5luc, luminescence, high throughput; shares compounds with SMARCA2 act; HEK293 GAL4-VP16 pG5luc reporter; scaled: DMSO wells 0%, SAHA wells 100%; activation, % at 9.1 µM; actives 41% (n = 3,500); AID 686939, 2013;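 active = activation above the solvent-only control well mean plus 3 SD, averaged across control plates, cut at about 5.2% in these data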
* hit, by the source's call; ? = inconclusive; / = no result given; ! = not active in a repeat.

SMILES | esBAF inh | HSF1 inhib | SMARCA2 act | HSF1 activator | MITF act | Wnt bcat act | SMARCA2 act conf | GAL4-VP16 Luc
C[C@H](CO)N1C[C@H](C)[C@@H](CN(C)C(=O)NC2CCCC2)Oc2ncc(-c3ccncc3)cc2C1=O | 1 | / | / | / | / | / | / | /
Cc1nc(-c2cc(C#N)c(Sc3ccc(Cl)cc3Cl)nc2C)cs1 | -3 | 2 | 10* | -1 | -3 | -2 | -1 | 0
Cc1cc(C(=O)Nc2cnc3ccccc3c2)ccc1[N+](=O)[O-] | / | 41 | 9.3* | 48 | 3 | 22 | 5 | 8.5*
Clc1ccc2nc(-c3cccc(Br)c3)c(Cc3ccsc3)n2c1 | 30 | / | 8.9* | / | / | 2 | 4 | 1
COc1ccc(CN(C)C[C@@H]2OCCCC[C@H](C)Oc3ccc(NC(=O)CCCN(C)C)cc3C(=O)N([C@H](C)CO)C[C@@H]2C)cc1 | 4 | / | / | / | / | / | / | /
O=C(c1[nH]ncc1-c1cccc(Br)c1)C1CO1 (stereo unspecified) | / | 10 | 11* | 33 | -15 | -1 | 12* | 0
c1ccc(-c2cnnc(-c3ccccn3)n2)cc1 | 28 | 11 | 3 | 6 | ? | ? | / | /
CCC(Sc1nc2ccccc2c(=O)n1CC1CCCO1)C(=O)NCc1cccnc1 (stereo unspecified) | / | 0 | 8.3* | -5 | -5 | / | 0 | 0
C[C@H](CO)N1C[C@H](C)[C@@H](CN(C)C(=O)Nc2cccc3ccccc23)Oc2c(NS(=O)(=O)c3ccc(F)cc3)cccc2C1=O | -5 | / | / | / | / | / | / | /
O=C(NNCc1ccccc1)c1ccccc1 | -47 | / | 1 | / | 2 | -4 | / | /
C[C@@H]1CN([C@@H](C)CO)C(=O)c2cc(-c3cccc(C#N)c3)cnc2O[C@@H]1CN(C)C(=O)c1cnccn1 | -6 | / | / | / | / | / | / | /
C[C@@H]1CN([C@H](C)CO)C(=O)c2cc(C#CCc3ccccc3)cnc2O[C@@H]1CN(C)C(=O)C1CC1 | 1 | / | / | / | / | / | / | /
Cc1ccc(N2Cc3ccccc3C2=O)cc1 | -21 | 18 | 10* | 24 | 3 | 12 | 3 | 5
CC(=Nc1cccc(O)c1)c1sc2ccccc2c1O | 82* | 7 | 14* | 13 | 55 | 20 | 8.1* | 13*
O=C(Cn1cnc2c(NCc3ccccc3)ncnc21)NCC1CCCO1 (stereo unspecified) | -9 | / | -2 | / | 8 | -1 | / | /
C[C@@H]1CCCCO[C@H](CN(C)C(=O)Nc2ccccc2)[C@@H](C)CN([C@@H](C)CO)C(=O)c2cc(NS(=O)(=O)c3cn(C)cn3)ccc2O1 | -1 | / | / | / | / | / | / | /
C[C@H](CO)N1C[C@H](C)[C@@H](CN(C)S(=O)(=O)c2ccc(Cl)cc2)Oc2c(NS(=O)(=O)c3ccc(Cl)cc3)cccc2C1=O | 2 | / | / | / | / | / | / | /
CN1C(=O)c2cc(NC(=O)c3cscn3)ccc2OC[C@@H]2O[C@@H](CC(=O)N3CCCCC3)CC[C@H]21 | -1 | / | / | / | / | / | / | /
COc1ccccc1NC(=O)Nc1nc2ccc(S(N)(=O)=O)cc2s1 | 48* | 24 | 10* | 37 | 87* | 21 | 15* | 6.3*
CC1(C)CC(NC(=O)c2ccccc2)CC(C)(C)N1 | -8 | 0 | 1 | 1 | / | 0 | / | /
O=C1c2ccccc2C(O)N1c1cccnc1 (stereo unspecified) | 8 | 3 | -2 | 0 | 2 | -1 | / | /
Cc1ccc(/C=c2/sc3n(c2=O)CCCN=3)o1 | 53* | 26 | 8.7* | 48 | / | / | 6 | 4
CCOc1ccc(NC(=O)c2cnsn2)cc1 | -47 | / | 8.1* | / | 14 | 6 | 14* | 5
COc1ccc(C2=NN(C(=O)CSc3nnc(C)c(=O)n3N)C(c3ccco3)C2)cc1 (stereo unspecified) | / | 9 | 13* | -6 | 24 | 3 | 2 | 1
COc1ccc(CC(=O)N2CCN(c3ccccn3)CC2)cc1OC | 4 | / | -4 | / | 2 | / | / | /
SMILES | esBAF inh | HSF1 inhib | SMARCA2 act | HSF1 activator | MITF act | Wnt bcat act | SMARCA2 act conf | GAL4-VP16 Luc
Cc1cc(C)cc(NC(=O)c2ccc([N+](=O)[O-])o2)c1 | / | 41 | 4 | ? | -64 | 0 | / | /
C[C@H](NC(=O)C[C@H]1C[C@H]2c3cc(NC(=O)Nc4ccc(C(F)(F)F)cc4)ccc3O[C@H]2[C@H](CO)O1)c1ccccc1 | 5 | / | / | / | / | / | / | /
NS(=O)(=O)c1ccc2nc(NC(=O)c3ccc(Br)o3)sc2c1 | / | 12 | 8.3* | 20 | 75 | 3 | 1 | 4
c1ccc2[nH]c(-c3ccnc4ccccc34)nc2c1 | 27 | 10 | 11*! | 24 | 18 | 38* | 5 | 3
COc1ccc(C(=O)/C=C/c2ccc3c(c2)OCCO3)cc1 | 7 | -8 | 0 | -3 | 13 | 15 | / | /
CCCC(=O)Nc1ccc2c(c1)C(=O)N(C)C[C@@H](OC)[C@@H](C)CN(Cc1ccccc1)[C@@H](C)CO2 | 1 | / | / | / | / | / | / | /
COc1cc2oc3ccc(C#Cc4ccccn4)cc3c(=O)c2cc1OC | 16 | -4 | 2 | 5 | 33 | 9 | / | /
COc1ccc2nc(NC(=O)Nc3cccc4ccccc34)sc2c1 | / | -2 | 2 | 19 | 79 | 7 | / | /
O=C(/C=C/c1ccccc1Cl)NCc1ccccc1 | 53* | 12 | 11* | 15 | 39 | -5 | 2 | 2
O=c1[nH]c2ccccc2nc1-c1cccs1 | 68* | 19 | 8.2* | 39 | / | 43* | 8.6* | 4
COc1cccc(-n2nnnc2SCC(=O)Nc2ccccc2OC)c1 | 6 | 2 | -3 | 11 | 0 | 0 | / | /
O=C(O)C1CC=CCC1C(=O)Nc1ccc(F)c(F)c1 (stereo unspecified) | 5 | -2 | -1 | 6 | / | / | / | /
C[C@@H]1CCCCO[C@@H](CN(C)Cc2ccc3c(c2)OCO3)[C@H](C)CN([C@H](C)CO)C(=O)c2cc(NC(=O)c3ccccc3)ccc2O1 | -7 | / | / | / | / | / | / | /
O=C(Nc1ccc(N2CCOCC2)cc1N1CCOCC1)c1ccccc1 | -7 | / | -1 | / | 4 | -1 | / | /
CCN(CC)C(=S)SSC(=S)N(CC)CC | 7 | -9 | 9.2* | -27 | -29 | -2 | -9 | 7.0*
O=C(CCCc1ccncc1)c1ccccc1 | / | / | 8.2* | / | 55 | -4 | 3 | 6.9*
CCc1cc2c(SC(C)C(=O)NC3CCCC3)ncnc2s1 (stereo unspecified) | -4 | / | 3 | / | -5 | -2 | / | /
CO[C@H]1CN(C)C(=O)c2ccc(NC(=O)c3ccc(F)cc3)cc2OC[C@@H](C)N(C(=O)CN(C)C)C[C@@H]1C | 3 | / | / | / | / | / | / | /
COc1ccc(-c2cc(C(F)(F)F)nc(-n3cc(Cl)cn3)n2)cc1 | / | 2 | 8.5* | 6 | / | -6 | 2 | 0
